Reference: PubChem BioAssay (NCATS)
Inconclusive results are not listed. A call without a number means that no potency is given here. Active and inactive are the calls of the source. The call rests on the fitted dose curve; in most records, active means well fitted inhibition curve with a large enough effect; inconclusive means small, poorly fitted or top-dose-only effect; inactive means flat fitted curve, though single readings scatter.

What follows are compounds tested against Luciferin 4-monooxygenase (Photinus pyralis) (UniProt P08659) (assay: Biochemical firefly luciferase enzyme assay for NPC (AID 624030;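 further: purified P. pyralis luciferase at 10 nM with luciferin and ATP substrate; nearly all actives have a fitted effect of over 70% in size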)). Settings: purified P. pyralis luciferase, luminescence, 5 min; series mostly up to 58.6 µM.
In short: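 Direct inhibition of firefly luciferase enzyme (10 nM final, 50 mM Tris Acetate) assessed by luminescence within 5 minutes. Percent activity scaled between DMSO and PTC124 positive control, with concentration-effect curves classified by fit quality and response.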

Sequence of Luciferin 4-monooxygenase (Photinus pyralis) (P08659 whole entry, looked up): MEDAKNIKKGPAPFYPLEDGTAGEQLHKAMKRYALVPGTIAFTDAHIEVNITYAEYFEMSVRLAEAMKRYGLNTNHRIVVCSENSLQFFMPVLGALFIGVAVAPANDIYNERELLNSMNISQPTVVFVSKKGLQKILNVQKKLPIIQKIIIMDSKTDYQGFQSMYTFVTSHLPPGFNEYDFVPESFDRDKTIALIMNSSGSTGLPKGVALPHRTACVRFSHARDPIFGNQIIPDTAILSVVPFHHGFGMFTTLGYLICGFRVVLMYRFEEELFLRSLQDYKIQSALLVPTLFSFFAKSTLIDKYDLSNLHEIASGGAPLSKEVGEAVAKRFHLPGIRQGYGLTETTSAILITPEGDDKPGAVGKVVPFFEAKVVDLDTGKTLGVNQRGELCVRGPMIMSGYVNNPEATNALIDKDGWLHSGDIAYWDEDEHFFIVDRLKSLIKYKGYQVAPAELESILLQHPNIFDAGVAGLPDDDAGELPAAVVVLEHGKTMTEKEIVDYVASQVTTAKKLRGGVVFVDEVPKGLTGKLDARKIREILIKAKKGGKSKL

Structure (SMILES)	Potency
C1CCC(C(CC2CCCCN2)C2CCCCC2)CC1 (stereo unspecified)	inactive
NCCCC(O)(P(=O)(O)O)P(=O)(O)O	inactive
Cc1nnc(C(=O)NC(C)(C)c2nc(C(=O)NCc3ccc(F)cc3)c(O)c(=O)n2C)o1	inactive
COC(=O)Nc1nc2ccc(S(=O)c3ccccc3)cc2[nH]1 (stereo unspecified)	inactive
CNC1CCCN(c2c(F)cc3c(=O)c(C(=O)O)cn(C4CC4)c3c2OC)C1 (stereo unspecified)	inactive
CC(C)C[C@H](NC(=O)[C@H](CCc1ccccc1)NC(=O)CN1CCOCC1)C(=O)N[C@@H](Cc1ccccc1)C(=O)N[C@@H](CC(C)C)C(=O)[C@@]1(C)CO1	inactive
NC1(c2ccc(-c3nc4ccn5c(=O)[nH]nc5c4cc3-c3ccccc3)cc2)CCC1	inactive
Cc1c(-c2ccc(O)cc2)n(Cc2ccc(OCCN3CCCCCC3)cc2)c2ccc(O)cc12	inactive
CNCC[C@H](Oc1cccc2ccccc12)c1cccs1	inactive
COc1ccc(C(=O)CC(=O)c2ccc(C(C)(C)C)cc2)cc1	inactive
Cc1cccc(N(C)C(=S)Oc2ccc3ccccc3c2)c1	inactive
CC(C)OC(=O)OCOP(=O)(CO[C@H](C)Cn1cnc2c(N)ncnc21)OCOC(=O)OC(C)C	inactive
COc1cc([C@@H]2c3cc4c(cc3[C@H](O)[C@H]3COC(=O)[C@H]23)OCO4)cc(OC)c1OC	inactive
O=C(O)CSCC(=O)NC1CCSC1=O (stereo unspecified)	inactive
CC(C)(C)C(=O)OCOP(=O)(COCCn1cnc2c(N)ncnc21)OCOC(=O)C(C)(C)C	inactive
CCN(CC)CCn1c(=O)c(Cc2ccc(OC)cc2)nc2ccccc21	inactive
